# Assay results as given in PubChem BioAssay (NCATS).
# Records with an inconclusive call do not appear. A call without a number means that no potency is given here. Activity calls are given as the source filed them. The call rests on the fitted dose curve; in most records, active means well fitted curve in the direction sought with a large enough effect; inconclusive means small, poorly fitted or top-dose-only effect, or another doubt; inactive means no such curve, though single readings can be large; an effect the other way counts as inactive or inconclusive.
# Legend:
# [1] = qHTS of pediatric cancer cell lines to identify multiple opportunities for drug repurposing: Primary screen for DAOY cells (AID 1347090); further: series mostly up to about 46 µM; nearly all actives have a fitted effect of over 55% in size
# In short: (§1)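 Cell viability, CellTiter-Glo luminescence; 500-1,000 cells/well, 8- or 11-point titration, 48 h compound exposure at 37 degrees C, 5% CO2. Controls: DMSO neutral, bortezomib 2.3 µM final as positive.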
# [2] = qHTS of pediatric cancer cell lines to identify multiple opportunities for drug repurposing: Primary screen for SJ-GBM2 cells (AID 1347091)
# In short: as §1
# [3] = qHTS of pediatric cancer cell lines to identify multiple opportunities for drug repurposing: Primary screen for SK-N-MC cells (AID 1347093); further: series mostly up to about 46 µM
# In short: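 Metabolically active cells were quantified by ATP-dependent luminescence (CellTiter-Glo, 15 min at room temperature) following 48 h treatment. Cells had been plated at 500-1,000 per well and settled for 5 h beforehand.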
# [4] = qHTS of pediatric cancer cell lines to identify multiple opportunities for drug repurposing: Primary screen for BT-37 cells (AID 1347094); further: series mostly up to about 57 µM
# In short: (§2)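 Plated cells (500-1,000 per well, growth media) were allowed to settle for 5 hours, treated with compound dilutions for 48 hours, then lysed with CellTiter-Glo for 15 min at room temperature before luminescence reading.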
# [5] = qHTS of pediatric cancer cell lines to identify multiple opportunities for drug repurposing: Primary screen for NB-EBc1 cells (AID 1347095)
# In short: as §2
# [6] = qHTS of pediatric cancer cell lines to identify multiple opportunities for drug repurposing: Primary screen for U-2 OS cells (AID 1347096); further: nearly all actives have a fitted effect of over 50% in size
# In short: (§3)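 Cells (500-1,000/well) rested 5 h, then received compounds for 48 h; metabolically active cells were measured by CellTiter-Glo luminescence. Final concentrations spanned up to 46 µM (MIPE, 11-point) or 0.59 nM-46 µM (NPC, 8-point) in primary screens, 11-point in follow-ups.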
# [7] = qHTS of pediatric cancer cell lines to identify multiple opportunities for drug repurposing: Primary screen for Saos-2 cells (AID 1347097); further: nearly all actives have a fitted effect of over 40% in size
# In short: as §2
# [8] = qHTS of pediatric cancer cell lines to identify multiple opportunities for drug repurposing: Primary screen for SK-N-SH cells (AID 1347098); further: nearly all actives have a fitted effect of over 65% in size; further: potency means the concentration at half of the fitted maximal effect
# In short: as §3
# [9] = qHTS of pediatric cancer cell lines to identify multiple opportunities for drug repurposing: Primary screen for NB1643 cells (AID 1347099); further: nearly all actives have a fitted effect of over 50% in size
# In short: as §2
# [10] = qHTS of pediatric cancer cell lines to identify multiple opportunities for drug repurposing: Primary screen for LAN-5 cells (AID 1347100)
# In short: as §3
# [11] = qHTS of pediatric cancer cell lines to identify multiple opportunities for drug repurposing: Primary screen for BT-12 cells (AID 1347101); further: nearly all actives have a fitted effect of over 25% in size
# In short: as §3
# [12] = qHTS of pediatric cancer cell lines to identify multiple opportunities for drug repurposing: Primary screen for Rh18 cells (AID 1347102); further: nearly all actives have a fitted effect of over 65% in size
# In short: as §3
# [13] = qHTS of pediatric cancer cell lines to identify multiple opportunities for drug repurposing: Primary screen for OHS-50 cells (AID 1347103); further: nearly all actives have a fitted effect of over 40% in size; further: potency means the concentration at half of the fitted maximal effect
# In short: as §3
# [14] = qHTS of pediatric cancer cell lines to identify multiple opportunities for drug repurposing: Primary screen for RD cells (AID 1347104); further: nearly all actives have a fitted effect of over 55% in size
# In short: as §2
# [15] = qHTS of pediatric cancer cell lines to identify multiple opportunities for drug repurposing: Primary screen for MG 63 (6-TG R) cells (AID 1347105); further: nearly all actives have a fitted effect of over 50% in size; further: potency means the concentration at half of the fitted maximal effect
# In short: as §2
# [16] = qHTS of pediatric cancer cell lines to identify multiple opportunities for drug repurposing: Primary screen for control Hh wild type fibroblast cells (AID 1347106);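 further: series mostly up to about 46 µM; a drop in luminescence marks cytotoxicity and a rise apparent proliferation; nearly all actives have a fitted effect of over 55% in size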
# In short: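 Viability after 48 h compound treatment at 37C, 500-1,000 cells/well, read as ATP luminescence with CellTiter-Glo. Primary screens used 11-point (MIPE, 0.78 nM-46 µM) or 8-point (NPC, 0.59 nM-46 µM) final concentrations; follow-up screens used 11-point dilutions.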
# [17] = qHTS of pediatric cancer cell lines to identify multiple opportunities for drug repurposing: Primary screen for Rh30 cells (AID 1347107); further: series mostly up to about 46 µM; nearly all actives have a fitted effect of over 75% in size
# In short: as §3
# [18] = qHTS of pediatric cancer cell lines to identify multiple opportunities for drug repurposing: Primary screen for Rh41 cells (AID 1347108);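 further: series mostly up to about 46 µM; luminescence drop marks cytotoxic hits; nearly all actives have a fitted effect of over 70% in size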
# In short: as §2
# [19] = qHTS of pediatric cancer cell lines to identify multiple opportunities for drug repurposing: Primary screen for A673 cells (AID 1347092); further: nearly all actives have a fitted effect of over 45% in size
# In short: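 Luminescence from CellTiter-Glo, taken after 15 min at room temperature, served as the proxy for metabolically active cells following 48 h treatment. Both potency and efficacy were taken from curves fitted to the titration data.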
# [20] = qHTS of pediatric cancer cell lines to identify multiple opportunities for drug repurposing: Confirmatory screen for A673 cells (AID 1347110);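 further: potency means the concentration at half of the fitted maximal effect; cells exposed to compound for 48 h before the viability read; nearly all actives have a fitted effect of over 65% in size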
# In short: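 qHTS titration format: primary MIPE 0.78 nM-46 µM (11 pts), NPC 0.59 nM-46 µM; confirmation 11 pts. 48 h, CTG luminescence.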
SMILES,Potency [1],Potency [2],Potency [3],Potency [4],Potency [5],Potency [6],Potency [7],Potency [8],Potency [9],Potency [10],Potency [11],Potency [12],Potency [13],Potency [14],Potency [15],Potency [16],Potency [17],Potency [18],Potency [19],Potency [20]
COC(=O)/C=C\C(=O)OC,inactive,inactive,inactive,inactive,inactive,inactive,inactive,inactive,inactive,inactive,inactive,inactive,inactive,inactive,inactive,inactive,inactive,inactive,–,–
COc1ccc(OC(=O)N(CC(=O)O)Cc2ccc(OCCc3nc(-c4ccccc4)oc3C)cc2)cc1,inactive,inactive,–,inactive,inactive,inactive,–,inactive,inactive,inactive,inactive,inactive,inactive,–,inactive,inactive,inactive,inactive,inactive,–
CCOc1ccccc1OCC1CNCCO1 (stereo not given),inactive,inactive,–,inactive,inactive,inactive,–,inactive,inactive,inactive,inactive,inactive,inactive,–,inactive,–,inactive,inactive,inactive,–
CN1C(=O)CC(C)(c2ccccc2)C1=O (stereo not given),inactive,inactive,–,inactive,inactive,inactive,–,inactive,inactive,inactive,inactive,inactive,inactive,inactive,inactive,inactive,inactive,inactive,inactive,–
COC(=O)C1=C(C)NC(COC(N)=O)=C(C(=O)OC(C)C)C1c1cccc(Cl)c1Cl (stereo not given),inactive,inactive,–,–,inactive,inactive,–,24.4 µM (active),inactive,inactive,–,inactive,–,inactive,inactive,inactive,inactive,inactive,inactive,–
OC(CCCN1CCCCC1)(c1ccccc1)c1ccccc1,inactive,inactive,–,inactive,inactive,–,inactive,inactive,inactive,inactive,–,inactive,–,–,inactive,inactive,inactive,inactive,inactive,–
CN(C(=O)C(Cl)Cl)c1ccc(OC(=O)c2ccco2)cc1,inactive,inactive,–,inactive,inactive,inactive,inactive,inactive,inactive,–,inactive,inactive,inactive,inactive,inactive,–,inactive,inactive,inactive,–
CCOCCn1c(C2CCN(CCc3ccc(C(C)(C)C(=O)O)cc3)CC2)nc2ccccc21,inactive,inactive,–,inactive,–,inactive,–,–,inactive,inactive,inactive,inactive,inactive,inactive,inactive,–,inactive,inactive,inactive,–
CN(C)CCOC(c1ccccc1)c1ccc(Br)cc1 (stereo not given),inactive,inactive,–,inactive,inactive,inactive,inactive,15.4 µM (active),inactive,–,inactive,inactive,21.9 µM (active),–,inactive,–,inactive,inactive,inactive,–
O=C1Nc2ccccc2C1(c1ccc(O)cc1)c1ccc(O)cc1,inactive,inactive,–,inactive,inactive,inactive,inactive,–,–,inactive,inactive,inactive,0.872 µM (active),inactive,0.133 µM (active),inactive,inactive,inactive,inactive,–
C#Cc1ccc(-c2ccccc2F)cc1,inactive,inactive,inactive,inactive,inactive,inactive,inactive,inactive,inactive,inactive,inactive,inactive,inactive,inactive,inactive,inactive,inactive,–,–,–
CC(C)(C)C(O)/C=C/c1ccc2c(c1)OCO2 (stereo not given),inactive,inactive,–,inactive,–,inactive,inactive,inactive,inactive,–,inactive,inactive,–,–,inactive,inactive,inactive,–,inactive,–
CC(=O)[C@@]1(O)CC[C@H]2[C@@H]3C[C@H](C)C4=CC(=O)CC[C@]4(C)[C@H]3CC[C@@]21C,inactive,inactive,–,inactive,inactive,inactive,inactive,inactive,inactive,–,–,inactive,27.6 µM (active),inactive,inactive,inactive,inactive,inactive,inactive,0.261 µM (active)
CCOC(=O)c1ccc(O)c(O)c1,inactive,inactive,–,inactive,–,inactive,–,inactive,inactive,–,–,inactive,–,inactive,inactive,inactive,inactive,inactive,inactive,–
